Bioassay records (PubChem BioAssay)
BLM inh = qHTS Assay for Inhibitors of Bloom's syndrome helicase (BLM); hit rate 0.2% among 350,000; RecQ-like DNA helicase BLM (Homo sapiens), P54132; recombinant BLM DNA unwinding, fluorescence dequenching; Potency, µM (highest dose often 56.1 µM), for the others: at the top dose activity change, negative = inhibition, hits mostly inhibitors;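 also: plate controls were vehicle for no effect and no enzyme for full effect; nearly all actives have a fitted effect of over 35% in size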
RECQ1 inh-1 = qHTS Assay for Inhibitors of RecQ-Like Dna Helicase 1 (RECQ1). RECQ1 DNA unwinding, red fluorescence kinetic read. ATP-dependent DNA helicase Q1 (Homo sapiens), P46063. AID 2549, 2010. hit rate 0.54% among 240,000. Potency, µM (highest dose often 57.3 µM), for the others: at the highest dose activity, negative = inhibition, hits mostly inhibitors;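 also: plate controls were vehicle for no effect and no enzyme for full effect; nearly all actives have a fitted effect of over 30% in size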
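50 nM RECQ1T1 preincubated 15 min with compound in Tris pH 8.0 buffer with MgCl2, DTT, Tween-20 and 2.5 ug/ml poly(dI-dC); started with 200 nM TAMRA/BHQ-2 forked duplex and 2 mM ATP. Unwinding read as fluorescence (525/598 nm), two reads 2 h apart.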
APE1 inh = qHTS Assay for Inhibitors of the Human Apurinic/apyrimidinic Endonuclease 1 (APE1). DNA repair nuclease/redox regulator APEX1 (Homo sapiens), P27695. recombinant APE1, TAMRA/BHQ-2 abasic DNA cleavage fluorescence. Potency, µM (doses to about 65.8 µM), for the others: at the highest dose activity change, negative = inhibition, usual class: inhibitors. hit rate 0.35% among 350,000. AID 2517, 2012;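 also: plate controls were vehicle for no effect and reference inhibitor for full effect; nearly all actives have a fitted effect of over 55% in size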
Target sequence (P27695 whole entry, looked up): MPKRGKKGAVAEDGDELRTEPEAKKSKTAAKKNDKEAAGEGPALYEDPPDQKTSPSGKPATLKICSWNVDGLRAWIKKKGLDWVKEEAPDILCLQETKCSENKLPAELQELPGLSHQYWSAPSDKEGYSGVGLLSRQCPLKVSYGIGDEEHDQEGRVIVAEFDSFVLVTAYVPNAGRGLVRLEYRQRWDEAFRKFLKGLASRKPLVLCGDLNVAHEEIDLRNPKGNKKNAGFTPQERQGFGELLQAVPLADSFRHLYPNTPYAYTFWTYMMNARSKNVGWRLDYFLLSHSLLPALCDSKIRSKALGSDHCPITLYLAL
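Step 1: APE1 (0.75 nM) with compound, 15 min RT. Step 2: add 50 nM fluorophore/quencher THF duplex. Step 3: three fluorescence reads 60 s apart (525/598 nm); read 3 minus read 1 = reaction progress.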
FEN1 inh = qHTS Assay for the Inhibitors of Human Flap endonuclease 1 (FEN1) | AID 588795, 2011 | P39748 | hit rate 0.35% among 390,000 | Recombinant FEN1 flap cleavage, fluorescence, 15 min | Potency, µM (series often up to 114 µM), for the others: at the top dose activity change, negative = inhibition, usual class: inhibitors; also: nearly all actives have a fitted effect of over 65% in size
Target sequence (P39748 whole entry, looked up): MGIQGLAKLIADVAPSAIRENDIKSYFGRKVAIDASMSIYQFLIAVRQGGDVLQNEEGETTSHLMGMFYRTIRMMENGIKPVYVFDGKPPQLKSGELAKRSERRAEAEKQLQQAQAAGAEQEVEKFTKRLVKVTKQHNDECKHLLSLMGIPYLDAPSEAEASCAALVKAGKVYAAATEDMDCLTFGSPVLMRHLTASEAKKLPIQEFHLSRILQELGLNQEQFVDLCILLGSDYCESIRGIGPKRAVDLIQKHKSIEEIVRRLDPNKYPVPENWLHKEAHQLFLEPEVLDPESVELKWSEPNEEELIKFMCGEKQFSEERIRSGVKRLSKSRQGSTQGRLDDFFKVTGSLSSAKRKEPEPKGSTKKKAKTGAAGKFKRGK
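FEN1 at 10 nM, compound pretreatment for 15 min (room temperature), 50 nM final substrate to initiate; endpoint reads at 0 and 15 min; DMSO-only plates used as vehicle background.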
PGK inhibitor = qHTS Assay to Find Inhibitors of Phosphoglycerate Kinase; Potency, µM (titrated, usually from 57.5 µM), for the others: top-dose activity change, negative = inhibition, usual class: inhibitors; Phosphoglycerate kinase, glycosomal (Trypanosoma brucei brucei), P07378; hit rate 0.043% among 380,000; PGK/GAPDH coupled, Kinase-Glo luminescence, 60 min; also: nearly all actives have a fitted effect of over 60% in size
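Luminescent ATP detection (Kinase-Glo Plus) follows a 60-minute room-temperature incubation, with wells lacking PGK as controls. Buffer: 100 mM TEA (pH 7.6), 5 mM MgCl2, 0.01% Tween-20. Coupling enzyme GAPDH (100 nM final) supplies unstable 1,3-BPG in-well.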
RECQ1 conf = Confirmation qHTS Assay for Inhibitors of RecQ-Like Dna Helicase 1 (RECQ1). shares compounds with RECQ1 inh-1. RECQ1 helicase DNA unwinding, fluorescence. Potency, µM (doses to about 229 µM), without a hit: at the top dose activity change, negative = inhibition, hits mostly inhibitors. hit rate 28% among 610; also: nearly all actives have a fitted effect of over 45% in size
ADP FP counter = Counterscreen for RECQ1 Inhibitors: ADP Fluorescence Polarization Displacement Assay | hit rate 27% among 530 | shares compounds with RECQ1 inh-1 | ADP fluorescence polarization displacement counterscreen | Potency, µM (titrated, usually from 228 µM), for inactives: at the highest dose activity change, negative = inhibition, hits mostly inhibitors | AID 2711, 2010; also: nearly all actives have a fitted effect of over 45% in size
RECQ1 inh-2 = Confirmation qHTS Assay for Inhibitors of RecQ-Like Dna Helicase 1 (RECQ1) - Round 2 Cherry Picks; shares compounds with RECQ1 inh-1; recombinant RECQ1 DNA unwinding, red fluorescence; Potency, µM (top dose mostly 119 µM), without a hit: top-dose activity, negative = inhibition, actives largely listed as inhibitors; hit rate 15% among 1,100; AID 504841, 2011; also: nearly all actives have a fitted effect of over 50% in size
Starred values were filed as active, the others as inactive; i = inactive; ? = inconclusive; · = no result given; ! = a repeat was not active; [ ] = another dose, or the depositor's remark. This is a sample that favours compounds with a hit; in the whole collection about 0.74% have one here. Calls follow the shape of the dose curve; as a rule, active = well fitted curve in the direction sought with a large enough effect; inconclusive = small, poorly fitted or top-dose-only effect, or another doubt; inactive = no such curve, though single readings can be large; an effect the other way counts as inactive or inconclusive. Unless noted, % is scaled to controls: 0 for no effect and ±100 for the full control effect; potency is read from the fitted curve at half-maximal effect.

SMILES	BLM inh	RECQ1 inh-1	APE1 inh	FEN1 inh	PGK inhibitor	RECQ1 inh-2	others
CCOC(=O)c1cc2c(ccn2C)n1Cc1ccccc1C	-9%	28µM*	-7%	-17%	-3%[11.5 µM]	?
COc1ccc(C(=O)N/C(=C\c2ccc([N+](=O)[O-])cc2)C(=O)NC(CCSC)C(=O)O)cc1 (stereo not given)	-1%	5%	-2%	8%	2%	·
O=[N+]([O-])c1ccccc1/C=N/n1c(-c2cccnc2)n[nH]c1=S	-2%	8%	0%	-5%	-5%	·
c1ccc2c(N3CCOCC3)c3c(nc2c1)CCC3	-4%	·	7%	17%	4%	·
O=C(O)c1ccccc1-c1c2ccc(=O)cc-2oc2cc(O)ccc12	32µM*	32µM*	28µM*	·	·	79µM*	RECQ1 conf=112µM*;ADP FP counter=0.5µM*
O=C(CSc1nc2ccccc2c(=O)[nH]1)c1ccc(O)c(O)c1	-2%	8.9µM*	?	?	?	16µM*	RECQ1 conf=?;ADP FP counter=?
O=C(CSc1nc(=O)n2cc(Cl)ccc2n1)Nc1ccc2c(c1)OCCO2	·	·	-44%	-2%	0%	·
COCCCNC(=O)CCC(=O)N1Cc2cccc(OC)c2Oc2ncccc21	-1%	·	·	22%	i	·
COc1cc(C(=O)N[C@@H](Cc2c[nH]c3ccccc23)C(=O)O)cc(OC)c1OC	1%	·	28%[12.4 µM]	2%	i	·
CCCCCCN1C[C@H](n2cc(C3CC3)nn2)[C@@H](O)C[C@@H]1c1ccc(Cl)cc1	·	·	·	·	-4%	·
Cc1ccc(-n2c(Cc3cccn3C)nnc2SCC(=O)NCc2ccco2)cc1	1%	22µM*	-5%	-1%	-3%	-15%	RECQ1 conf=-9%[114 µM];ADP FP counter=14%[91.9 µM]
CN(C)c1ccc(C2C3=C(CCCC3=O)OC3=C2C(=O)CCC3)cc1	-14%	?	7%	-6%	-1%	1%
COc1ccc(Cl)cc1NC(=O)CN(C)CC(=O)Nc1ccccc1-c1ccccc1	-11%	-19%	?	10%	i	·
O=C(O)CSC1CC(=O)N(c2ccc(Cl)cc2)C1=O (stereo not given)	0%	-3%	3%	-1%	-1%	·
CSc1ccc(/C=C(/Sc2nnc(-c3ccccc3)o2)C(=O)O)cc1	-1%	4%	-4%	4%	-6%	·	RECQ1 conf=-4%;ADP FP counter=-5%
O=C(Nc1ccccc1)N1CCC(c2nc(-c3ccc(S(=O)(=O)N4CCOCC4)cc3)no2)CC1	-3%	i	-2%	-11%	9%	·	RECQ1 conf=8%;ADP FP counter=-16%
O=C1CC(Nc2ccc(N3CCOCC3)cc2)C(=O)N1c1cccc(C(F)(F)F)c1 (stereo not given)	2%	?	-4%	-20%	-2%	-8%
O=C(COc1ccc2ccccc2c1)Nc1cccc(C(=O)Nc2ccccc2C(=O)O)c1	-3%	?	?	-17%	-8%	?
CC1=NN(c2ccccc2)C(=O)/C1=C/c1cccs1	2%	1%	-2%	?	0%	·
COc1ccc(NC(=O)Nn2cnnc2)cc1OC	-2%	·	4%	?	-1%	·
Oc1[nH]c2ccccc2c1N=Nc1ccccc1F	1%	-5%	1%	-6%	i	·
CC(C)[C@H](NC(=O)C1CCC(CNC(=O)[C@@H]2CCCN2C(=O)OC(C)(C)C)CC1)C(=O)O (stereo not given in full)	4%	·	-3%	4%	-11%	·
C(=C\c1ccco1)/c1ccc2ccccc2n1	?	8.9µM*	?	7%	-30%	-1%	RECQ1 conf=?;ADP FP counter=45µM*
CCCCC/C=C/C=C1/C(=O)C=C[C@@H]1C/C=C\CCCC(=O)O	70%	35µM*!	?	·	·	?
O=C(O)CN(CC(=O)O)Cc1cc2c(-c3ccccc3C(=O)O)c3cc(CN(CC(=O)O)CC(=O)O)c(=O)cc-3oc2cc1O	16µM*	28µM*	·	·	·	·	RECQ1 conf=112µM*;ADP FP counter=0.14µM*
SMILES	BLM inh	RECQ1 inh-1	APE1 inh	FEN1 inh	PGK inhibitor	RECQ1 inh-2	others
O=C(O)CNS(=O)(=O)c1ccc2c3c(cccc13)C(=O)N2	-10%	·	?	?	-14%	·
CCN(CC)C(=O)c1cn(CCC#N)nc1-c1ccc(F)cc1	0%	40µM*	?	11%	i	3%
CC(=O)Nc1ccc(C(=O)NNC(=O)c2cccs2)cc1	0%	-2%	0%	-2%	i	·
N/C(=N\NC(=O)c1ccccc1Cl)c1cc2ccccc2oc1=O	-7%	28µM*	4%	-10%	0%	-6%
COc1ccc(NC(=O)c2ccc(CNS(=O)(=O)c3cccc(OC)c3)cc2)cc1	-4%	35µM*	-5%	-10%	-2%	0%
COc1ccc(-c2nn(C)c3sc(C(=O)NCc4ccco4)cc23)cc1OC	0%	-18%	5%	16%	6%	·
Cc1cc(O)ccc1N=Cc1c(C(F)(F)F)[nH][nH]c1=O	-10%	8.9µM*	17%	?	·	-7%	RECQ1 conf=0%[114 µM];ADP FP counter=6.3µM*
